A selection: hits, their analogues and other compounds. The true share with any hit is near 11%.
Pf growth 96h = P. falciparum growth inhibition at 96 hour, primary screen for plastid delayed-death inhibitors | P. falciparum luciferase reporter growth, 96 h | Potency, µM (top dose mostly 28.7 µM), for the others: at the highest dose activity change, negative = inhibition, most hits filed as inhibitors | actives 6.9% (n = 320,000) | AID 504834; further: on the % scale 0 is the no-effect control and ±100 the full control effect
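Two parasite generations (96 h, 37 C, 5% CO2) of compound exposure in infected erythrocytes (0.05% parasitemia, 2% hematocrit). Luciferase-reporter P. falciparum; decreased luminescence indicates inhibited growth, aimed at apicoplast-acting delayed death.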
HCV inhibitor = HCV inhibition | Huh7.5.1 HCVcc-Cre infection, luciferase reporter, 44 h | Potency, µM (doses to about 41.8 µM), for the others: top-dose activity change, negative = inhibition, usual class: inhibitors | actives 3.4% (n = 340,000); further: on the % scale 0 is the no-effect control and ±100 the full control effect
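A cell-based infection assay in which seeded cells (1,000 per well) receive test compound after 4 h, are inoculated with HCVcc-Cre at approximately 0.5 moi, and are incubated 44 h before luminescence detection.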
VACV Venus inh = vaccinia inhibition (Venus reporter) | Vaccinia virus Venus reporter expression, fluorescence | Potency, µM (series often up to 36.5 µM), for the others: top-dose activity change, negative = inhibition, usual class: inhibitors | actives 0.46% (n = 330,000) | AID 720580; calls by dose curve; tested in A549 cells; further: on the % scale 0 is the no-effect control and ±100 the full control effect; nearly all actives have a fitted effect of over 30% in size
VACV mCherry inh = inhibitors of vaccinia virus infection (mCherry reporter signal). Potency, µM (titrated, usually from 36.5 µM), for the others: at the top dose activity change, negative = inhibition, most hits filed as inhibitors. actives 0.63% (n = 310,000). Vaccinia virus mCherry reporter infection, fluorescence; calls by dose curve; tested in A549 cells; further: on the % scale 0 is the no-effect control and ±100 the full control effect; nearly all actives have a fitted effect of over 35% in size
Pf growth 48h = inhibits P. falciparum growth in the first generation, 48 h | P. falciparum luciferase growth in erythrocytes, 48 h | actives 5.9% (n = 310,000) | Potency, µM (series often up to 28.7 µM), for inactives: at the highest dose activity change, negative = inhibition, hits mostly inhibitors; further: on the % scale 0 is the no-effect control and ±100 the full control effect
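Growth was read as firefly luciferase luminescence after a 48 h, 37 C, 5% CO2 exposure of compounds to reporter-bearing P. falciparum cultures (0.1% parasitemia, 2% hematocrit final) in Albumax-supplemented RPMI 1640.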
NS1 inh = blocks influenza NS1 protein function; Potency, µM (doses to about 46.1 µM), for inactives: top-dose activity, positive = more growth; actives 0.4% (n = 270,000); calls by dose curve; further: actives are rising curves; nearly all actives have a fitted effect of over 50% in size
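OD600 was taken as the measure of yeast growth restored by compound in an NS1-expressing S. cerevisiae strain. Cells had been washed out of glucose medium and diluted 1:100 into galactose -URA medium, pH 6.0.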
* marks the source's active call; other numbers are inactive results; i = inactive; ? = inconclusive; . = not tested or not shown; [ ] = another dose, or the depositor's remark. Unless noted, the call rests on the fitted dose curve; in most records, active means well fitted inhibition curve with a large enough effect; inconclusive means small, poorly fitted or top-dose-only effect, or another doubt; inactive means no such curve, though single readings can be large or run the other way. Potency means the concentration at half of the fitted maximal effect.

SMILES	Pf growth 96h	HCV inhibitor	VACV Venus inh	VACV mCherry inh	Pf growth 48h	NS1 inh
COc1ccccc1NS(=O)(=O)c1ccc2c(c1)N(C(C)=O)CC(C)S2 (configuration not stated)	?	4%	.	.	27%	4%
CCN(CC)S(=O)(=O)c1ccc(C)c(NC(=S)N2CCN(c3ccccn3)CC2)c1	-26%	22µM*	-7%	i	?	-37%
O=C(c1ccc(OC2CCN(Cc3ccccn3)CC2)cc1)N1CCCC(O)C1 (configuration not stated)	?	23%	-17%	-13%	14%	-4%
Cc1nn(-c2ccccc2)c(N2CCCCC2)c1/C=N/NC(=O)c1ccncc1	?	?	1%	-4%	?	-3%
CCCCCCn1c(SCC(=O)Nc2cc(C)on2)nc2ccccc2c1=O	6.6µM*	?	.	.	?	5%
Cc1ccc(S(=O)(=O)c2nc(Nc3ccccc3N3CCOCC3)sc2Cl)cc1	?	10µM*	.	.	?	22%
COc1ccc2cc3[n+](cc2c1O)CCc1cc2c(cc1-3)OCO2	.	.	7%	i	.	.
COc1cc(OC)cc(C(=O)Nc2ccc(Cn3ccnc3)cc2)c1	22%	0%	.	.	?	9%
CC(=O)N1CC(C)Sc2ccc(S(=O)(=O)NCCc3ccccc3)cc21 (configuration not stated)	?	?	.	.	38%	0%
COC(=O)C1(S(=O)(=O)c2cc(Br)cc3c2N(C(C)=O)CC3)CC1	77%	7%	-23%	.	9.3µM*	2%
O=C(CCN1CCc2ccccc2C1)Nc1ccccc1	7%	-16%	.	.	?	12%
CCn1c(=O)c2sccc2n2c(CCCC(=O)N3CCN(c4cc(C)ccc4C)CC3)nnc12	.	.	-12%	-20%	.	.
CCCCn1c(N)c(N(CCC(C)C)C(=O)C2CSC3(C)CCC(=O)N23)c(=O)[nH]c1=O (configuration not stated)	-3%	5%	-6%	-4%	?	.
CCCCN(CC)Cc1ccc(CNC(=O)Nc2ccc(OCC)cc2)o1	?	13µM*	.	.	.	-8%
c1ccc2sc(NCC3CCCO3)nc2c1 (configuration not stated)	388%	3%	-6%	i	213%	.
CCCS(=O)(=O)NC(=O)C1(C)CCCN(C(=O)c2cncc(Br)c2)C1 (configuration not stated)	.	.	6%	9%	.	.
CCOC(=O)N1CCN(C(=O)CSCc2ccc(Br)cc2)CC1	-14%	7%	-20%	-11%	9%	-11%
CCc1ccc(CNC(=O)C(=O)NCC2CCCO2)cc1 (configuration not stated)	19%	4%	-10%	-5%	55%	1%
C/C(=N\NC(=O)c1ccc(Br)cc1)c1cccnc1	?	3%	-10%	i	63%	-5%
CC(=O)c1ccc(NC(=S)N(C)C2CCN(C)CC2)cc1	2.1µM*	2%	-9%	i	6%	11%
CN(C)C(=O)Oc1cccc(OCc2n(C)c3ccccc3[n+]2C)c1	2.9µM*	16%	-6%	-9%	?	-5%
CCc1ccc(C2CC(=O)Nc3c2c(=O)nc2c(C)cccn32)cc1 (configuration not stated)	-29%	10%	-5%	4%	-7%	.
CCOC(=O)c1cnc2c(c(C)nn2CC)c1NCCN1CCOCC1	12µM*	?	-12%	-7%	-25%	-6%
COc1cc(OC)c(C(=O)CCCCN2CCC3(CC2)NC(=O)NC3=O)cc1NS(=O)(=O)c1ccc(C(F)(F)F)cc1	.	.	-9%	-15%	.	.
COc1ccc(NC(=O)c2c(N)no[n+]2[O-])c(OC)c1	14%	?	-9%	-8%	32%	.
SMILES	Pf growth 96h	HCV inhibitor	VACV Venus inh	VACV mCherry inh	Pf growth 48h	NS1 inh
COc1ccccc1NC(=O)c1cc2ccccc2o1	5.2µM*	?	-21%	.	122%	-13%
CCCNC(=O)C1(CC2CC(c3ccccc3)=NO2)CCN(C(=O)C2CCCC2)CC1 (configuration not stated)	15µM*	5%	-9%	18%	13µM*	.
O=C(CCc1cn2ccccc2n1)NC1CCCc2c1cnn2-c1ccccc1F (configuration not stated)	13µM*	6%	.	.	-19%	-6%
O=c1ccc(Cl)nn1-c1ccccc1	.	-6%	-5%	-16%	.	.
CCN1CCN(CCCNC(=O)c2ccc3c(c2)NC(=O)c2ccccc2S3)CC1	8.3µM*	10µM*	-4%	-9%	15µM*	-9%
O=C(OCc1ccc(F)cc1)c1ccc2ccccc2n1	0%	-21%	-15%	-10%	18%	.
CCOC(=O)C1CCN(C(=O)CSc2cc(=O)n(CC)c3ccccc23)CC1	0.0033µM*	11µM*	-18%	-4%	-28%	-3%
O=C(NNC(=O)c1ccc(-c2ccccc2)cc1)Nc1ccc(F)cc1F	36%	8%	-7%	i	16%	20%
CN(C)S(=O)(=O)c1cccc(N=C2NN=C(c3ccccc3)CS2)c1	2.3µM*	35µM*	?	?	13µM*	26%
CC1CN(CC(O)COC2CCC(C(C)(C)C)CC2)CC(C)O1 (configuration not stated)	?	-7%	-16%	-11%	-23%	.
CCCc1nc(SCC(=O)NC2CC2)c2c(C)c(C)sc2n1	-13%	-18%	-14%	i	6%	0%
CN(CC(=O)NCCC1=CCCCC1)S(=O)(=O)c1ccc2c(c1)CCC(=O)N2	3.3µM*	-9%	-9%	i	?	-4%
CC(C)Nc1ccc(Nc2ccccc2)cc1	2.6µM*	?	-3%	-5%	4.1µM*	.
COc1ccc(-n2c(C)cc(/C=C3/SC(=S)N(C)C3=O)c2C)cc1	0.33µM*	12%	-3%	-1%	41%	-1%
Oc1ccc2oc3c(c2c1)CCCC3	41%	-13%	-25%	-2%[1.46 µM]	52%	-43%
Cn1nc(-c2ccc(OCC(=O)N3CCN(Cc4ccccc4)CC3)cc2)c2ccccc2c1=O	?	6.3µM*	?	-14%	-19%	-38%
CCC(=O)Nc1cc(C(=O)OC(C(=O)c2ccc(C)c(C)c2)c2ccccc2)ccc1C (configuration not stated)	1.7µM*	-20%	.	.	12µM*	4%
CCCc1cc(=O)[nH]c(SCc2nc3ccc([N+](=O)[O-])cc3[nH]2)n1	46%	-12%	-18%	-15%	?	21%
Nc1nnnn1/N=C/c1cccc(Oc2ccccc2)c1	7.4µM*	3%	.	.	42%	-11%
COc1ccc(NC(=O)CN(C)C(=O)c2cc(-c3ccccc3)nc3ccccc23)cc1	-1%	-4%	-11%	-7%	?	.
COc1ccc(N2CCN(C(=O)C3CCCN(S(=O)(=O)c4ccc(F)cc4)C3)CC2)cc1 (configuration not stated)	-31%	?	-22%	i	?	12%
Cc1onc(-c2c(Cl)cccc2Cl)c1/C(N)=N/OC(=O)N(C)C	?	20%	0%	10%	?	2%

High-throughput results (PubChem BioAssay)
